Here are results for 91 compounds from PubChem BioAssay AID540333 (Southern Research Specialized Biocontainment Screening …, 2011).

Structures are written as SMILES. Hit rate of the full screen: of about 10,000 compounds, about 320 (3.2%) were called active. This excerpt belongs to a sample that is enriched for actives. A number with no mark means an inactive call. Cut-off read from the data, not from the text of the source: active = CPE inhibition mostly above about 9.1% (no sharp cut-off); inactive = mostly below about 7.2%.

This experiment can be described thus: antivirals protecting cells from dengue CPE – CPE readout, HTS (AID 540333). The note with it: Dengue virus CPE inhibition in host cells, at 20 µM; active compounds read high.
As for `CCN1C(=O)[C@@H]2[C@@H](c3ccc(SC4CCCCC4)cc3)N3CCC[C@@]3(C(=O)OC)[C@@H]2C1=O`, the CPE inhibition is 0.855%.

Regarding `Cn1cnc(C(=O)N2CCN(C(=O)OC(C)(C)C)CC2)c1C(=O)N1CCN(C(=O)OC(C)(C)C)CC1`, the CPE inhibition is 1.25%.

On to `CC(C)CNC(=S)N1CCN(C(c2ccccc2)c2ccccc2)CC1`, for which the CPE inhibition was 27.6% (active).

Regarding `CCn1c(SCC(=O)N/N=C/c2ccc(C)o2)nnc1-c1ccc(C(C)(C)C)cc1`, the CPE inhibition is 0.345%.

Turning to `CC(C(=O)NC1CCCc2ccccc21)N1CCN(c2ccc(F)cc2)CC1` (stereo unspecified), the CPE inhibition was 0.305%.

In the case of `O=C(NC(=S)Nc1nc2c(s1)CCCC2)c1ccc(C(=O)c2ccccc2)cc1`, the CPE inhibition was 11.3% (active).

As to `O=C(N/N=C/c1cccc(O)c1)c1ccc(COc2ccccc2Br)cc1`, the CPE inhibition is 3.17%.

`CC(=O)Nc1ccc(S(=O)(=O)NCC(=O)OCC(=O)NC(=O)C2CCCCC2)cc1`: the CPE inhibition was 0.165%.

`O=C(Oc1ccccc1C(=O)Nc1ccccc1)c1ccccc1Br`: the CPE inhibition was 1.84%.

`COc1cc(OC)cc(N(C(=O)C2COc3ccccc3O2)C(C(=O)NC2CCCCC2)c2ccc(O)cc2)c1` (stereo unspecified): the CPE inhibition is 12.5% (active).

For the compound `COC(=O)c1ccccc1NC(=S)N(Cc1ccc2c(c1)OCO2)Cc1cc2ccc(C)cc2[nH]c1=O`, the CPE inhibition is 33% (active).

In the case of `COC(=O)C1=NN[C@H](C(=O)OC(C)(C)C)[C@H]1c1ccccc1`, the CPE inhibition result is “inactive”.

Regarding `COc1ccc(NC(=O)CN2C(=O)C(c3ccccc3)=NC23CCCCCC3)cc1OC`, the CPE inhibition is 0.935%.

`CCCOP(=O)(c1ccc(N(C)C)cc1)C(Nc1ccccc1)c1ccc(N(C)C)cc1` (stereo unspecified): the CPE inhibition is 0.64%.

For `Cc1ccc(OCCN(C)C)c([N+](=O)[O-])c1`, the CPE inhibition was 0.995%.

Regarding `CC(=O)NS(=O)(=O)c1ccc(NC(=O)C2c3ccccc3Oc3ccccc32)cc1`, the CPE inhibition entry is “inactive”.

For the compound `COc1ccc(NC(=O)CN2CCC(Cc3ccccc3)CC2)cc1S(=O)(=O)N1CCOCC1`, the CPE inhibition was 0.605%.

Regarding `COc1ccc(NC(=O)COC(=O)CNS(=O)(=O)c2ccc(F)c(F)c2F)cc1OC`, the CPE inhibition result was “inactive”.

Turning to `CCOC(=O)C1C(C(=O)OCC)C1(c1ccccc1)c1ccccc1` (stereo unspecified), the CPE inhibition is 0.545%.

Take `Cc1nnc(SCC(=O)NC(C)(C)C)n1C1CCCCC1`: the CPE inhibition entry is “inactive”.

As to `O=C(Nc1nc(-c2ccc(-c3ccccc3)cc2)cs1)C1=COCCO1`, the CPE inhibition is 1.39%.

For the compound `O=C(COC(=O)c1cc(-c2ccccc2Cl)nc2ccccc12)Nc1ncc(C(F)(F)F)cc1Cl`, the CPE inhibition entry was “inactive”.

Consider `S=C(NCCCNC(=S)Nc1ccccc1)Nc1ccccc1`, for which the CPE inhibition entry is “inactive”.

In the case of `COc1ccccc1[C@@H]1C(c2cccc(Cl)c2)=NN(c2ccccc2)[C@H]1C(=O)N1CCOC1=O`, the CPE inhibition was 19.3% (active).

Regarding `CCC(OCC(O)CN1CCN(CCN2C(=O)c3cccc4cccc(c34)C2=O)CC1)c1ccccc1` (stereo unspecified), the CPE inhibition entry is “inactive”.

On to `O=S(=O)(c1ccc2ccccc2c1)N1CCN(C(=S)Nc2ccc(F)cc2)CC1`, for which the CPE inhibition is 26.1% (active).

In the case of `CC1(c2nnc(Cc3ccccc3)o2)CC(c2ccccc2F)=NO1` (stereo unspecified), the CPE inhibition result was “inactive”.

Regarding `COc1cc(C(=O)NCC(c2cccs2)N(C)C)cc(Cl)c1OC(C)C` (stereo unspecified), the CPE inhibition was 0.015%.

In the case of `Cn1c(SCC(=O)N2c3ccccc3CCc3ccccc32)nnc1-c1ccc(O)cc1`, the CPE inhibition result is “inactive”.

Turning to `CC(Sc1ncnc2ccccc12)C(=O)Nc1ccc2c(c1)OCCO2` (stereo unspecified), the CPE inhibition is 12.4% (active).

As to `COc1cccc(NC(=O)CCSc2ccc(C)cc2)c1`, the CPE inhibition entry is “inactive”.

Consider `CC(C(=O)NCC1CCCCC1)N1CCN(S(=O)(=O)/C=C/c2ccccc2)CC1` (stereo unspecified), for which the CPE inhibition was 0.61%.

As to `O=C(N/N=C/c1ccc(-c2ccccc2[N+](=O)[O-])o1)[C@H]1C[C@@H]1c1ccccc1`, the CPE inhibition entry is “inactive”.

Regarding `O=C(CNC(c1ccccc1)c1ccccc1)Nc1ccccc1-c1ccccc1`, the CPE inhibition was 25.7% (active).

Regarding `COc1ccc(C2CC(c3ccccc3OC(C)=O)=NN2C(=O)/C=C/c2ccccc2)cc1` (stereo unspecified), the CPE inhibition was 7.79% (active).

Regarding `Cc1ccc(N/N=C(\C#N)C(N)=S)c(C)c1`, the CPE inhibition is 4.94%.

Regarding `Cc1cc(/C=N\NC(=O)CC(=O)NC2CCCCC2)c(C)n1-c1cccc(Cl)c1Cl`, the CPE inhibition was 22.7% (active).

Take `Cc1ccc(C(C(=O)NC2CCCCC2)N(Cc2ccccc2)C(=O)Cc2c[nH]c3ccccc23)o1` (stereo unspecified): the CPE inhibition is 24.2% (active).

Turning to `COC(=O)CNC(c1ccccc1)c1cc(Br)ccc1NC(=O)CNC(=O)OCc1ccccc1` (stereo unspecified), the CPE inhibition is 16.5% (active).

As to `O=C(NCCCN1CCOCC1)c1onc(CSc2ccccc2)c1C(=O)NCCCN1CCOCC1`, the CPE inhibition result is “inactive”.

As to `O=C1[C@H]2[C@@H](c3ccc(F)cc3)N3C(=O)N(c4ccc(Br)cc4)C(=O)[C@@]3(Cc3ccc(Cl)cc3)[C@H]2C(=O)N1C1CCCCC1`, the CPE inhibition was 46% (active).

`CCc1ccc(OCC(=O)NC(NC(=S)Nc2ccccc2OC)C(Cl)(Cl)Cl)cc1` (stereo unspecified): the CPE inhibition is 12.2% (active).

Take `COC(=O)[C@@]12CCCCN1[C@H](c1ccc(-c3ccc(C(C)=O)cc3)c(OC)c1)[C@@H]1C(=O)N(C)C(=O)[C@@H]12`: the CPE inhibition was 3.06%.

Turning to `CN(CC(=O)Nc1ccc(S(=O)(=O)N2CCCC2)cc1)Cc1ccc(Cl)cc1Cl`, the CPE inhibition is 13.3% (active).

For `Cc1ccc(CSc2ccc(-c3ccc4c(c3)OCO4)nn2)cc1`, the CPE inhibition entry is “inactive”.

Take `O=C(NCCCN1CCOCC1)c1onc(CSc2ccc(F)c(F)c2)c1C(=O)NCCCN1CCOCC1`: the CPE inhibition entry is “inactive”.

Take `O=[N+]([O-])c1ccc(CSc2nnc(Cc3ccccc3)n2-c2ccc(F)cc2)cc1`: the CPE inhibition is 3.26%.

On to `COc1ccc(NC(=O)CSc2ccccc2)cc1S(=O)(=O)N1CCCCC1`, for which the CPE inhibition result was “inactive”.

On to `C/C(=N\NC(=O)CNc1cccc(C(F)(F)F)c1)c1ccc(Br)cc1`, for which the CPE inhibition was 3.77%.

As for `O=C(COC(=O)c1ccccc1Cl)NC(=O)NCc1ccccc1`, the CPE inhibition entry is “inactive”.

As to `CN(Cc1ccccc1)c1nc(CN2CCOCC2)nc2scc(-c3ccccc3)c12`, the CPE inhibition was 1.83%.

With `CCn1c(O)c(N=NC(=O)c2ccc(CSc3nncn3C)cc2)c2ccccc21`, the CPE inhibition entry is “inactive”.

As for `COc1cc(/C=N/NS(=O)(=O)c2ccccc2)ccc1OS(=O)(=O)c1ccc(C)cc1`, the CPE inhibition was 0.62%.

Consider `COc1cc(/C=N/NC(=O)C2COc3ccccc3O2)cc(OC)c1OC` (stereo unspecified), for which the CPE inhibition entry was “inactive”.

`O=C(Nc1cc(S(=O)(=O)Nc2ccc(Cl)cc2)ccc1N1CCCCC1)c1ccc(F)cc1Cl`: the CPE inhibition result is “inactive”.

With `O=C1c2cccc(OCC(=O)N3CCCc4ccccc43)c2CCN1Cc1ccccc1`, the CPE inhibition entry is “inactive”.

For the compound `COc1ccc(C(C(=O)Nc2ccc3c(c2)OCO3)N(C)C(=O)Cc2c[nH]c3ccccc23)cc1` (stereo unspecified), the CPE inhibition was 25.8% (active).

As to `COc1ccc(NC(=O)Nc2cccc([N+](=O)[O-])c2)cc1Cl`, the CPE inhibition was 0.865%.

With `COC(=O)C(Oc1ccc2c(-c3ccc(OC)cc3)cc(=O)oc2c1)c1ccccc1` (stereo unspecified), the CPE inhibition was 0.765%.

Turning to `NS(=O)(=O)c1ccc(NC(=S)NCc2ccccc2Cl)cc1`, the CPE inhibition was 1.7%.

In the case of `O=S(=O)(/N=C(/Nc1ccccn1)c1ccc(Cl)cc1)c1ccc(Cl)cc1`, the CPE inhibition was 0.025%.

`CCOC(=O)c1sc(NC(=S)NC(=O)c2ccccc2)c(C(=O)OCC)c1C`: the CPE inhibition was 3.5%.

Consider `Cc1cccc(-c2nsc(SCC(=O)NCc3ccc4c(c3)OCO4)n2)c1`, for which the CPE inhibition was 0.255%.

Take `CCOc1cc(/C=C2\C(=O)N(CCc3ccc(OC)c(OC)c3)C(C)=C2C(=O)OC)ccc1O`: the CPE inhibition is 2.62%.

In the case of `O=C1COc2cc(ccc2[N+](=O)[O-])Oc2ccc(cc2Cl)C(=O)CCCCO1`, the CPE inhibition entry is “inactive”.

As to `O=C1CC(c2ccccc2)Sc2nc(-c3ccccc3)c(-c3ccccc3)n21` (stereo unspecified), the CPE inhibition entry is “inactive”.

Turning to `O=C(NCc1ccco1)c1ccc(Cl)c(S(=O)(=O)N2CCc3ccccc32)c1`, the CPE inhibition is 1.37%.

Consider `O=C(O)c1ccc(NC(CSCc2ccccc2F)C(=O)O)c([N+](=O)[O-])c1` (stereo unspecified), for which the CPE inhibition entry is “inactive”.

Consider `COc1cccc(C(=O)NC(=S)Nc2ccc(N(C)C)cc2)c1`, for which the CPE inhibition result was “inactive”.

As for `CCOCCCNC(=O)/C(C#N)=C/c1ccc(-c2ccc(S(=O)(=O)N3CCOCC3)cc2)o1`, the CPE inhibition was 0.33%.

Take `c1ccc2sc(Nc3nc4cc5c(cc4s3)OCO5)nc2c1`: the CPE inhibition is 0.275%.

In the case of `CCOC(=O)C(C)(C)N(Cc1ccccc1C)S(=O)(=O)c1ccc(Cl)c([N+](=O)[O-])c1`, the CPE inhibition was 7.12%.

`Cc1nn(-c2ccccc2)c(N2CCCC2)c1/C=N/NC(=O)c1ccccc1O`: the CPE inhibition entry was “inactive”.

Take `COc1cc(C(=O)NNC(=S)NC(=O)c2ccc(Cl)cc2)cc(OC)c1OC`: the CPE inhibition was 2.02%.

For `COc1cc(NC(=O)COC(=O)CC(C)(C)C)c(C)cc1[N+](=O)[O-]`, the CPE inhibition was 0.185%.

In the case of `CN(c1ccccc1)S(=O)(=O)c1ccc(Cl)c(C(=O)NCCc2c[nH]c3ccccc23)c1`, the CPE inhibition is 2.39%.

Take `CC1C=CCC2C(=O)N(c3ccc(Cl)cc3O)C(=O)C12` (stereo unspecified): the CPE inhibition was 28.6% (active).

With `Cc1ccc(S(=O)(=O)N2CCN(C(C(=O)Nc3ccc(F)cc3)c3ccccc3)CC2)cc1` (stereo unspecified), the CPE inhibition is 1.1%.

For the compound `COc1ccc(NS(=O)(=O)c2cccc(NC(=O)CCC(=O)c3ccc(Cl)cc3)c2)cc1`, the CPE inhibition is 17.3% (active).

Consider `CCOc1ccc(NCc2nnc(SCC(=O)Nc3nc(-c4ccccc4)cs3)n2-c2ccccc2)cc1`, for which the CPE inhibition was 0.01%.

With `COc1ccc(CCN(C)c2ccc(S(=O)(=O)N3CCCC3)cc2[N+](=O)[O-])cc1OC`, the CPE inhibition result was “inactive”.

`N#Cc1ccc(COC(=O)CSc2nnc(N)s2)cc1`: the CPE inhibition was 0.615%.

As for `S=C(Nc1ccc(Oc2ccccc2)cc1)NC1CCCC1`, the CPE inhibition is 0.255%.

With `O=C1CC(N(Cc2cccs2)C(=O)Nc2ccccc2)C(=O)N1c1ccc(Cl)cc1` (stereo unspecified), the CPE inhibition is 0.225%.

Regarding `O=C(CSc1ccc(Cl)cc1)Nc1ccc(-c2nc3ccccc3[nH]2)cc1`, the CPE inhibition was 1%.

Consider `O=C(Nc1nc2ccc3ccccc3c2s1)c1ccc(N2CCCCC2)c([N+](=O)[O-])c1`, for which the CPE inhibition was 13.2% (active).

In the case of `COC(=O)c1c(NC(NC(=O)C(C)C)C(Cl)(Cl)Cl)sc2c1CCC2` (stereo unspecified), the CPE inhibition is 13.8% (active).

Regarding `COc1cc(OC)c(C(=O)OC(C)C(=O)Nc2cccc(C(F)(F)F)c2)cc1OC` (stereo unspecified), the CPE inhibition result was “inactive”.

Regarding `CCCSc1nnc(CNC(=O)C23CC4CC(CC(C4)C2)C3)n1Cc1ccccc1`, the CPE inhibition was 7.14%.

Take `CCOC(=O)c1c(C)nc2ccc(Cl)cc2c1-c1ccccc1`: the CPE inhibition is 0.765%.

For the compound `S=C(N/N=C/c1ccc(Cl)cc1)N1CCOCC1`, the CPE inhibition entry was “inactive”.
